These results are taken from PubChem BioAssay (NCATS).

The subject of test [1] is CRL-7250. The test can be described thus: Cytotoxic Profiling of Annotated Libraries Using Quantitative High-Throughput Screening (AID 1296008). As to max response: % is scaled to controls: 0 for no effect and ±100 for the full control effect. To be noted: Five cell lines viability, CellTiter-Glo ATP luminescence, 48-72 h; max response: stronger effect = lower value. Summed up: (§1)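 Cells exposed to compounds for 48 or 72 hr at 37 degrees Celsius. Viability read as ATP-coupled luminescence with CellTiter-Glo after 10 min at room temperature.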
(In ATP-based viability assays light output follows the ATP content of the culture.)

The subject of test [2] is HEK293. The description is as above. To be noted: Five cell lines viability, CellTiter-Glo ATP luminescence, 48-72 h; max response: stronger effect = lower value. The essentials:
as §1

Test [3] has as its system HaCat. The test is described as above. Conditions: Five cell lines viability, CellTiter-Glo ATP luminescence, 48-72 h; max response: stronger effect = lower value. The essentials:
as §1

In test [4] the test system is KB-3-1. The test is described as above. Conditions: Five cell lines viability, CellTiter-Glo ATP luminescence, 48-72 h; max response: stronger effect = lower value. Summed up:
as §1

The test system of test [5] is GB4. The test can be described thus: qHTS profiling for inhibitors of Plasmodium falciparum proliferation (AID 504749). Conditions: P. falciparum in erythrocytes, SYBR Green DNA, 72 h; series mostly up to 28.7 µM. Summed up: (§2)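 Readout was DNA-dye fluorescence from lysed cultures, ex 485/em 535 nm. Parasitized red cells had grown 72 h with compound; data scaled between 0.29 uM artemisinin and DMSO wells and corrected using vehicle-only plates.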
Background: Quantitative high-throughput screening tests each substance at several concentrations.

Test [6] relates to HB3. The description is as above. Conditions: P. falciparum in erythrocytes, SYBR Green DNA, 72 h; series mostly up to 28.7 µM. The essentials:
as §2

The subject of test [7] is JCK. Described as above. Conditions: P. falciparum in erythrocytes, SYBR Green DNA, 72 h; series mostly up to 28.7 µM. The essentials:
as §2

Test [8] has as its system P94_40. Described as above. Conditions: P. falciparum in erythrocytes, SYBR Green DNA, 72 h; series mostly up to 28.7 µM. The essentials:
as §2

Test [9] deals with PC15. The test is described as above. Conditions: P. falciparum in erythrocytes, SYBR Green DNA, 72 h; series mostly up to 28.7 µM. The essentials:
as §2

Test [10] deals with PC49. The description is as above. Conditions: P. falciparum in erythrocytes, SYBR Green DNA, 72 h; series mostly up to 28.7 µM. The essentials: as §2
Test [11] deals with SC27B. The test is described as above. To be noted: P. falciparum in erythrocytes, SYBR Green DNA, 72 h; series mostly up to 28.7 µM. The essentials: as §2
Test [12] has as its system TAB109. The test is described as above. To be noted: P. falciparum in erythrocytes, SYBR Green DNA, 72 h; series mostly up to 28.7 µM. Summed up:
as §2

Test [13] concerns TAB113. The description is as above. To be noted: P. falciparum in erythrocytes, SYBR Green DNA, 72 h; series mostly up to 28.7 µM. The essentials: as §2
Test [14] relates to W2. The description is as above. Conditions: P. falciparum in erythrocytes, SYBR Green DNA, 72 h; series mostly up to 28.7 µM. The essentials:
as §2

Values joined by “and” are separate entries in the source; they are usually repeats but may differ in a detail not shown here. Identical values can stand only once. Records with an inconclusive call do not appear. A number with no mark means an inactive call. Active and inactive are the calls of the source. Calls follow the shape of the dose curve; as a rule, active = well fitted inhibition curve with a large enough effect; inconclusive = small, poorly fitted or top-dose-only effect; inactive = flat fitted curve, though single readings scatter.
Also: nearly all actives have a fitted effect of over 60% in size.
Potency is read from the fitted curve at half-maximal effect.

As for `CCC(C)n1ncn(-c2ccc(N3CCN(c4ccc(OC[C@H]5CO[C@](Cn6cncn6)(c6ccc(Cl)cc6Cl)O5)cc4)CC3)cc2)c1=O` (some centres undefined), the max response in [1] was -2.71%; in test [3], 1.24%; in test [4], -3.28% and -9.44% and -24.5%. Moreover, the Potency in [2] is 2.82 µM (active). Besides, the call in [3] was inactive.
Regarding `OC(CCN1CCCCC1)(c1ccccc1)C1CC2C=CC1C2` (centres undefined), the compound was called inactive in [1], in test [2], in test [3] and in test [4]. Moreover, the max response was -0.0685% in test [3]; -2.63% and -12.8% in test [4].
In the case of `Cc1c(CN2CCN(C(=O)C(C)C)CC2)sc2c(N3CCOCC3)nc(-c3cnc(N)nc3)nc12`, the Potency in [1] was 0.118 µM (active); in test [2] it was 0.187 µM (active); in test [3], 1.05 µM (active); in [4], 0.148 µM (active).
With `O=C(O)CCc1ccc(NCc2cccc(Oc3ccccc3)c2)cc1`, the max response in [1] is 4.81%; in test [3] it was -7.54%; in test [4], -3.52% and 6.14%. For the same compound, the result in [2] and in test [3] was inactive.
Turning to `CCC(=O)N[C@H]1CC[C@H](C(=O)N(C)c2ccc(-c3nc4ccccc4o3)cc2)C1`, the max response was -6.63% in test [1] and -16.3% in test [4]. For the same compound, in test [2], the Potency was 20.9 µM (active). Further, the compound was classed as inactive in test [3].
Regarding `CNC(=O)c1ccc(C)c(-n2c(C)cc(OCc3ccc(F)cc3F)c(Br)c2=O)c1`, the figures for the max response in [1], in test [3] and in [4] were -9.42%, -14.3% and -4.9%, respectively. Also, in [2], the Potency was 11.6 µM (active). Further, the outcome in test [3] was inactive.
As to `CC[C@H](Nc1ncnc2nc[nH]c12)c1nc2cccc(F)c2c(=O)n1-c1ccccc1`, the max response in [1] is -4.35%. Also, the Potency in test [2] was 23.5 µM (active); in [3], 13.2 µM (active). Also, the result in test [4] was inactive.
On to `Cc1c(C)c2c(c(C)c1O)CCC(C)(COc1ccc(CC3SC(=O)NC3=O)cc1)O2` (centres undefined), for which the Potency is 12 µM (active) in test [5]; 10 µM (active) in test [8]; 10 µM (active) in test [11]; 11.2 µM (active) in test [13]; 6.75 µM (active) in test [14]. Besides, the Potency entry in test [6], in [7], in [9], in test [10] and in test [12] was “inactive” each time. Besides, the outcome in test [1] and in test [2] was inactive. Further, the max response was -17% in [2]; -2.71% and -9.42% in test [4].
Turning to `COc1ccc(COc2cc3oc(=O)c4cc(C(C)O)ccc4c3cc2OC)cc1` (centres undefined), the Potency is 10.5 µM (active) in test [1] and 14.8 µM (active) in test [2]. Further, the compound was called inactive in [3].
Regarding `Cn1cc(-c2ccc3nnc(C(F)(F)c4ccc5ncccc5c4)n3n2)cn1`, the max response was -14.4% in [1]; -1.08% in test [2]; -1.46% in test [3]; 5.05% and 7.07% in test [4].
For the compound `CCCn1c(=O)c2[nH]c(C34CC5CC3C[C@@H](C5)C4)nc2n(CCC)c1=O`, the compound was called inactive in test [1]. Further, the max response is -11% in test [2] and 5.05% in [4].
On to `CCN(CC)CCCC(C)Nc1nc(C)cc(Nc2ccc3nc(C)cc(N)c3c2)n1` (centres undefined), for which the max response in [1] is -4.56%; in [2], -11.7%. The outcome in test [3] and in [4] was inactive.
Regarding `CCOc1ccc(Cc2cc([C@@H]3O[C@H](CO)[C@@H](O)[C@H](O)[C@@H]3O)ccc2Cl)cc1`, the values for the max response in [1], in test [2] and in [4] were -1.42%, 1.73% and 6.49%, respectively. Besides, the compound was called inactive in test [3].
With `C[C@]12CC[C@H](O)CC1=CC[C@@H]1[C@H]2CC[C@]2(C)C(c3cccnc3)=CC[C@H]12`, the compound was called inactive in test [1] and in [3]. Moreover, the max response was -4.02% in test [2] and -14.4% in test [4].
